# A selection: hits, their analogues and other compounds. The true share with any hit is near 2.3%.
# PDI turbidity: blocks human protein disulfide isomerase activity | PDI insulin aggregation turbidity, A650, 90 min | inhibition, % at 10 µM | 350,000 compounds, 0.052% hits;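 active means mean inhibition across replicates of 30% or more, whatever share of single replicates reach that level; inconclusive means mean inhibition below 30% while every single replicate reaches 30%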
# Rtt109 HAT inh: blocks Candida albicans Rtt109/Vps75 acetyltransferase activity. 330,000 compounds, 0.16% hits. purified Rtt109/Vps75, ThioGlo CoA-SH fluorescence, 4 h. Q5AAJ8. inhibition, % at 34.9 µM;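 active means inhibition of at least 50% in every replicate; inconclusive means best replicate reaches 50% inhibition but some replicates fall short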
# Target sequence (Q5AAJ8 whole entry, looked up): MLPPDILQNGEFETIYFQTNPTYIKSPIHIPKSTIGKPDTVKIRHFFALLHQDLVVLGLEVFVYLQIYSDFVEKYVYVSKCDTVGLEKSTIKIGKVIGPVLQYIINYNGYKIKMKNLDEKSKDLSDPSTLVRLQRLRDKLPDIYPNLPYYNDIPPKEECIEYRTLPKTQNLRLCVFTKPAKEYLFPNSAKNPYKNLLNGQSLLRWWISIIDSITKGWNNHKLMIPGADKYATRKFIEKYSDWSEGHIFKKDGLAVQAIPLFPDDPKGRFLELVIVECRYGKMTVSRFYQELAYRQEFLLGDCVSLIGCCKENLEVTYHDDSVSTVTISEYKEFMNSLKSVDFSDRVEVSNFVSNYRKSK
# SIRT5 inh: inhibitors of human sirtuin-5 desuccinylase. inhibition, % at 15 µM. AID 652115. Purified SirT5, succinyl-peptide AMC, trypsin-coupled fluorescence. Q9NXA8. 330,000 compounds, 1.1% hits; in the data active means inhibition above about 15%; inconclusive means no clear call, values can overlap the other calls
# Target sequence (Q9NXA8 whole entry, looked up): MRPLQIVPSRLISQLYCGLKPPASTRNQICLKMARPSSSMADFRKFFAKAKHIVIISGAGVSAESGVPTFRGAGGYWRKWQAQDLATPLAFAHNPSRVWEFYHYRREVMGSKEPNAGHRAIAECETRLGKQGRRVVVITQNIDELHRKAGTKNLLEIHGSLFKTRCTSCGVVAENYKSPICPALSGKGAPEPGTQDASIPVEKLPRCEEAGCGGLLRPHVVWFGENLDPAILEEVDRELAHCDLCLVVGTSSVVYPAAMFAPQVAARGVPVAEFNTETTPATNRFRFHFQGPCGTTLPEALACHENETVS
# ERp5 inh: ERp5 (human) disulfide isomerase inhibition | ERp5 insulin aggregation, absorbance 650 nm, 90 min | inhibition, % at 9.99 µM | 350,000 compounds, 0.05% hits | AID 651711;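 active means mean replicate inhibition above about 25%, with every replicate also reaching it, limit read from the data, passing the limit was not always enough; inconclusive means only one of those two criteria met; inactive means neither criterion met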
# DENV2 CPE: DENV2-induced cell death inhibition | DENV2-infected cells, cytopathic effect rescue, plate reader | CPE inhibition, % at 9.99 µM | 350,000 compounds, 1.7% hits; in the data active means CPE inhibition above about 20%, passing the limit was not always enough; inconclusive means no clear call, values can overlap the other calls; tested in BHK-21 cells;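 further: 0% = median of neutral control wells and 100% = median of positive control wells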
# Numbers without * were called inactive; ? = inconclusive; . = no result given.
SMILES,PDI turbidity,Rtt109 HAT inh,SIRT5 inh,ERp5 inh,DENV2 CPE
O=[N+]([O-])c1ccc(OCCCCCN2CCOCC2)cc1,-22.1,-6.5,0.1,-1.7,26.3*
C[C@H](CO)N1C[C@H](C)[C@@H](CN(C)Cc2ccccc2F)Oc2cc(C#CCN(C)C)ccc2S1(=O)=O,.,.,-2.2,1.6,19.7
CC1CCc2sc(C(=O)NN)cc2C1 (stereo not given),14.9,9.6,-3.2,0.6,0.3
COc1ccc(CC(=O)OCC(=O)c2ccc(OC)c(OC)c2)cc1,-4.3,3.1,2.0,3.9,29.8*
CCC(=O)N1[C@H](CO)[C@H](c2ccc(-c3ccccc3)cc2)[C@H]1CN(CC)C(C)=O,.,.,30.0*,7.8,6.5
C[C@@H]1CN([C@H](C)CO)C(=O)c2cccc(NS(C)(=O)=O)c2O[C@@H]1CN(C)CC1CCCCC1,.,.,18.1*,-3.0,16.3
COc1ccccc1NCC(=O)N/N=C(\C)c1ccc(Br)s1,-7.9,.,-3.2,-2.9,23.2*
COc1ccc(CN(CCCN2CCOCC2)C(=O)Nc2ccccc2)cc1OC,0.2,-6.9,.,.,.
CCCC(=O)N1CC2(C1)CN(C(=O)CC1CC1)[C@@H](CO)c1c2c2ccc(OC)cc2n1C,.,.,.,.,7.8
CC(C)NC(=O)N1[C@@H](C#N)[C@H](c2ccc(C#CC3CCCC3)cc2)[C@@H]1CO,.,.,3.4,-0.6,-9.2
COc1cccc(-c2cnc3c(NC=O)cc(-c4ccncc4)cn23)c1,-7.9,.,.,0.2,65.2*
C=CCC[C@@H](Cc1ccc(F)cc1)C(=O)OC[C@@H]1CCCN1C(=O)[C@H](CC=C)CC(=O)N[C@H](CO)Cc1ccccc1,-3.5,21.9,.,6.4,20.4*
CC(NC(=O)CN1CCCC1)c1ccccc1 (stereo not given),2.5,2.7,.,0.9,23.6*
C[C@H]1CCCCO[C@H](CN(C)C)[C@@H](C)CN([C@@H](C)CO)C(=O)c2cc(NC(=O)Nc3ccc(F)cc3)ccc2O1,.,.,-1.3,-3.3,13.7
C=CCC[C@@H](Cc1ccc(F)cc1)C(=O)OC[C@H]1CCCN1C(=O)[C@@H](CC=C)CC(=O)N[C@H](CO)Cc1ccccc1,-0.8,14.7,12.1,1.7,-2.6
C[C@H](CO)N1C[C@H](C)[C@H](CN(C)C(=O)Nc2ccc(C(F)(F)F)cc2)OCCCC[C@H](C)Oc2ccc(NC(=O)Nc3ccc4c(c3)OCO4)cc2C1=O,.,.,15.1*,1.8,-2.4
N#CC(=Nc1cccc(F)c1)C1=C(O)c2ccccc2C1=O,.,.,1.7,2.0,31.8*
CNC(=S)N1CCC(C(=O)c2ccc(Cl)cc2)CC1,-1.9,.,-1.6,3.6,22.1*
COc1ccc(CN(CCN2CCOCC2)C(=O)c2c(F)cccc2F)cc1OC,-0.2,0.2,17.2*,-3.0,1.5
CN1c2ccc(Cl)cc2C(=O)NC1c1ccc([N+](=O)[O-])s1 (stereo not given),2.4,1.1,2.9,-2.7,45.5*
O=C(Nc1ccc(N2CCOCC2)c2nonc12)C1CCCC1,14.0,-5.5,.,.,.
CCCNC(=O)C[C@H]1CC[C@H]2[C@@H](COc3ccc(NC(=O)COC)cc3C(=O)N2C)O1,.,.,.,.,-3.8
O=C(C[C@@H]1CC[C@@H]2[C@H](COC[C@@H](O)CN2Cc2cc(F)ccc2F)O1)NCc1ccccc1,.,.,-1.0,7.8,-9.2
C[C@@H]1O[C@@H](OC[C@H]2O[C@@H](Oc3cc(O)c4c(=O)cc(-c5ccc(O)c(O)c5)oc4c3)[C@H](O)[C@@H](O)[C@@H]2O)[C@H](O)[C@H](O)[C@H]1O,4.0,7.1,.,.,.
CCC(C)N(C(=O)CSc1nnc(-c2cccs2)n1C1CC1)C1CCS(=O)(=O)C1 (stereo not given),0.7,-7.4,-0.7,-1.5,3.2
SMILES,PDI turbidity,Rtt109 HAT inh,SIRT5 inh,ERp5 inh,DENV2 CPE
O=C(NCCOc1ccc(Cl)cc1)C1CCCCC1,-2.0,-6.4,-1.9,0.0,-3.3
CC(C)C[C@H]1COCn2nncc2CC[C@H](Cc2ccccc2)C(=O)N1,.,.,5.3,0.5,-1.3
COc1ccc(NC(=O)Nc2ccc3c(c2)CC(=O)N([C@H](C)CO)C[C@H](C)[C@@H](CN(C)S(=O)(=O)c2ccc(C)cc2)O3)cc1,.,.,15.1*,0.3,-0.8
CC=Cc1ccc2n(c1=O)C[C@@H]1[C@@H](CO)[C@H](C(=O)NCC)[C@H]2N1C(=O)c1ccc(F)cc1 (mixture of isomers),.,.,-14.1,-5.4,1.4
CC1(C)CC(=O)C2=C(C1)c1c(ccc3ccccc13)NC2c1cc([N+](=O)[O-])cc([N+](=O)[O-])c1O (stereo not given),0.0,-5.6,16.7*,-1.6,-0.1
C[C@H]1CN([C@@H](C)CO)C(=O)Cc2cc(NS(=O)(=O)c3cccs3)ccc2O[C@@H]1CN(C)Cc1ccc(-c2ccccc2)cc1,.,.,15.3*,-0.8,?
O=C(NC[C@H]1[C@H](c2ccccc2)[C@H](CO)N1Cc1cccnc1)c1ccccn1,.,.,17.1*,1.5,11.4
Cc1cccc(OCC(=O)N/N=C/c2sc(=O)n(Cc3cccc(C(=O)O)c3)c2Cl)c1,4.3,6.1,2.2,-0.7,7.8
CCC(=O)N1[C@@H](CO)[C@@H](c2ccccc2)C12CN(C(=O)CN1CCOCC1)C2,.,.,.,-2.1,-3.5
COc1cccc(NC(=O)CSc2nc3c(sc4ccccc43)c(=O)n2CCN(C)C)c1,-3.5,142.0*,-8.5,2.3,-4.5
CCCC#Cc1ccc2c(c1)O[C@@H](CN(C)CC1CCOCC1)[C@H](C)CN([C@H](C)CO)S2(=O)=O,.,.,23.5*,-6.8,-3.5
O=C(C[C@@H]1CC[C@H]2[C@@H](COC[C@@H](O)CN2Cc2ccncc2)O1)NCc1ccccc1Cl,.,.,0.6,-0.1,3.7
O=C(Nc1ccc(F)cc1)N1CCCCN2[C@@H](CO)[C@H](c3ccc(C4=CCCCC4)cc3)[C@@H]2C1,.,.,2.2,-3.7,2.9
CN(CC(=O)Nc1cccc(F)c1)C(=O)CSc1nc2ccccc2s1,0.0,8.5,-3.1,-2.7,60.7*
O=C(Nc1cc(F)ccc1F)N[C@@H]1CC[C@H](CCNC(=O)c2cnccn2)O[C@H]1CO,.,.,3.6,-0.6,32.5*
COc1ccc2c3c(n(C)c2c1)[C@H](CO)N(C(=O)c1cccc(F)c1)CC31CN(CC2CC2)C1,.,.,5.7,-0.5,-5.3
